Source: PubChem (National Center for Advancing Translational Sciences (NCATS))
Only some compounds are listed: those with a hit (about 5.2% of all), similar ones and a draw of the others.
Sfp inh = qHTS Assay for Inhibitors of Bacillus subtilis Sfp phosphopantetheinyl transferase (PPTase); 4'-phosphopantetheinyl transferase ffp (Bacillus subtilis), Q9F4F7; Biochemical Sfp PPTase activity, qHTS; Potency, µM, for inactives: largest response in the series, negative = inhibition, actives largely listed as inhibitors; 3.5% of 310,000 active; AID 1490, 2009;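 further: the enzyme is Sfp with the accession as filed and its product quenches rhodamine fluorescence; potency means the concentration at half of the fitted maximal effect; 0% = enzyme reaction without inhibitor and -100% = no enzyme wells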
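Sfp 15 nM + cpd, 15 min RT; start w/ rhodamine-CoA 5 uM, BHQ-2-YbbR 12.5 uM (final); 50 mM Hepes pH 7.6, 10 mM MgCl2, 0.01% NP-40, 0.01% BSA; read 525/598 nm at 0 and 30 min.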
Tau fluor counter = Counterscreen qHTS for Inhibitors of Tau Fibril Formation, Fluorescence Polarization. 0.93% of 280,000 active. tau K18 P301L Alexa594 fluorescence, heparin fibrillization. Potency, µM (highest dose often 57.7 µM), without a hit: top-dose activity change, negative = decrease. AID 1463, 2008; further: potency means the concentration at half of the fitted maximal effect; nearly all actives have a fitted effect of over 55% in size
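Human K18 P301L tau (15 uM unlabeled plus 0.24 uM Alexa 594-labeled, final) in 100 mM sodium acetate pH 7 was mixed with compound and 20 uM heparin and incubated 6 hr at 37 C.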
FBPA coupling cs = qHTS Assay for Inhibitors of Fructose-1,6-bisphosphate Aldolase from Giardia Lamblia: Coupling assay counterscreen. coupling enzyme system counterscreen, AmpLite Red fluorescence. activity change, negative = inhibition, % at 58.2 µM, hits read low. 0.67% of 290,000 active. AID 2472, 2010; in the data active means activity change below about -30%
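Counterscreen of the coupled detection system alone, without aldolase: glyceraldehyde-3-phosphate coupling enzymes plus AmpLite Red readout. Compounds at 57.5 uM final, 10 min RT preincubation, 20 min RT reaction, fluorescence 525/598 nm.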
Tau fibril ThT = qHTS for Inhibitors of Tau Fibril Formation, Thioflavin T Binding; Microtubule-associated protein tau (Homo sapiens), P10636; recombinant tau K18 P301L (four-repeat tau fragment), heparin-induced fibrillization, ThT fluorescence; Potency, µM (series often up to 57.4 µM), without a hit: at the top dose activity, negative = inhibition, actives largely listed as inhibitors; 2.1% of 270,000 active; AID 1460, 2008; further: potency means the concentration at half of the fitted maximal effect; nearly all actives have a fitted effect of over 55% in size
Target sequence (P10636 561-689 P618L limits assumed): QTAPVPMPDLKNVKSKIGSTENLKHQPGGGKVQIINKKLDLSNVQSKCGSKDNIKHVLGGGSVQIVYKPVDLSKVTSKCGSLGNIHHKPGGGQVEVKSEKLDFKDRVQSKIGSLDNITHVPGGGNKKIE
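K18 P301L tau (15 uM + 0.24 uM Alexa 594-tagged), heparin 20 uM, NaOAc pH 7, 6 h 37 C; ThT 30 uM, 1 h RT, ex 450/em 510 nm.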
Tau fibril FP = qHTS for Inhibitors of Tau Fibril Formation, Fluorescence Polarization. Microtubule-associated protein tau (Homo sapiens), P10636. K18 P301L tau heparin fibrillization, Alexa594 FP, 6 h. Potency, µM (doses to about 57.7 µM), without a hit: at the highest dose activity, negative = inhibition, usual class: inhibitors. 0.39% of 280,000 active; further: potency means the concentration at half of the fitted maximal effect; nearly all actives have a fitted effect of over 55% in size
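K18 P301L tau (15 uM unlabeled/0.24 uM Alexa 594-labeled, final) + compound + heparin 20 uM final; 100 mM NaOAc pH 7; 6 hr 37 C; ThT 30 uM final added, 1 hr RT; FP ex 555/em 632 nm.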
Numbers without * were called inactive; ? = inconclusive; . = no result given; ! = not confirmed by another sample; [ ] = another dose, or the depositor's remark. Unless noted, the call rests on the fitted dose curve; in most records, active means well fitted curve in the direction sought with a large enough effect; inconclusive means small, poorly fitted or top-dose-only effect, or another doubt; inactive means no such curve, though single readings can be large; an effect the other way counts as inactive or inconclusive. Unless noted, on the % scale 0 is the no-effect control and ±100 the full control effect.

SMILES	Sfp inh	Tau fluor counter	FBPA coupling cs	Tau fibril ThT	Tau fibril FP
C/C(CC(=O)Nc1ccc(Cl)cc1C(F)(F)F)=N\NC(N)=S	45µM*	-4%	-1	-6%	2%
O=S1(=O)C2CC3C=CC2(O3)C(O)C(Cc2ccccc2)N1Cc1cccc(F)c1 (stereo not drawn)	8%	.	2	.	.
O=C1CCCC2=C1C(c1ccc(Br)cc1)c1c([nH]c(=S)[nH]c1=O)N2 (stereo not drawn)	-94%	-16%	3	-17%	2%
COC(=O)/C=C1\SC(N2CCOCC2)=C(c2ccc(OC)cc2)C1=O	-86%	-20%	6	28µM*	?
Cc1ccc(C(=O)NC2(O)C(=O)c3ccccc3C2=O)cc1C	7%	-11%	-19	.	4µM*
CC(C)N1C(=O)C(O)(c2c[nH]c3ccccc23)c2ccccc21 (stereo not drawn)	.	-10%	.	-2%	3%
Cc1ccccc1-n1c(-c2ccncc2)n[nH]c1=S	?	-9%	4	-10%	-5%
O=C(CSc1nnc(-c2ccco2)o1)c1ccc(F)c(F)c1	4%	-13%	4	-16%	-4%
CN(C)c1ccc(N=Nc2cccc3ccoc23)cc1	45µM*	16µM*[quencher]	-1	1.4µM*	11%
CCc1ccc(NC(=O)Cn2nc(C(F)(F)F)c3c2CCCC3)cc1	.	-24%	.	0%	?
O=C(O)c1ccc(NC2=C(Cl)C(=O)c3ccccc3C2=O)cc1	22µM*	1.8µM*[quencher]	19	1.4µM*	3.5µM*
CCc1ccc(Nc2n[n+](-c3ccccc3)c(/C=C/c3ccccc3)s2)cc1	50µM*	.	1	.	.
CCOC(=O)c1c(NC(=O)OC)sc(C(=O)N(CC)CC)c1C	22µM*	-5%	1	-14%	4%
Cc1cccc(NC(=O)c2ccc3snnc3c2)c1C	.	-11%	.	?	-1%
O=C(/C=C/c1ccco1)Nc1cccc(S(=O)(=O)N2CCOCC2)c1	-14%	-14%	0	-14%	-14%
Cc1ccc(C)c2[nH]c(=O)c(CN(CCN3CCCC3)C(=O)Nc3cccc(Cl)c3)cc12	14µM*	-17%	2	-17%	1%
Nc1ncnc2nc(SCC(=O)Nc3cccc(C(F)(F)F)c3)[nH]c12	6%	.	0	.	.
CCC(=O)C1=C(c2ccccc2)N(C(=O)CC)n2c(nnc2C2CCCCC2)S1	.	-6%	.	-10%	-13%
COc1ccc(OC)c(NC(=O)CN2C(=O)COc3ccc(S(=O)(=O)NC4CCCC4)cc32)c1	.	-11%	.	-5%	2%
OC[C@H]1O[C@@H](n2cnc3c(N[C@H]4C[C@H]5CC[C@@H]4C5)ncnc32)[C@H](O)[C@@H]1O	7%	-2%	.	-4%	-2%
CCCC[C@H](NC(=O)[C@H](CC(C)C)NC(=O)[C@@H](Cc1c[nH]c2ccccc12)NC(=O)[C@H](Cc1ccccc1)NC(=O)[C@@H](Cc1c[nH]c2ccccc12)NC(=O)[C@H](CC(N)=O)NC(=O)[C@@H](Cc1c(Cl)cccc1Cl)NC(=O)[C@@H]1CCCN1C(=O)[C@H](Cc1ccccn1)NC(=O)[C@@H]1CCCN1C(=O)[C@H](N)CCCCNC(=O)c1cccnc1)C(N)=O	-13%	.	-1	.	.
CC(C)c1ccc(Nc2c(-c3ccccn3)nc3ccccn23)cc1	.	?	.	?	2%
N#CC(C#N)=Cc1ccc(-c2ccc(S(=O)(=O)N=C(N)N)cc2)o1	?	?	5	20µM*	8%
COc1ccccc1/C=C/C(=O)Nc1ccc2c(c1)OCCO2	-14%	?	-11	?	3%
CC(=O)c1cccc(NS(=O)(=O)c2ccc3[nH]c4c(c3c2)CCCCCC4)c1	.	14µM*[quencher]	.	-7%	5%
SMILES	Sfp inh	Tau fluor counter	FBPA coupling cs	Tau fibril ThT	Tau fibril FP
C=C1c2ccccc2O[C@H](C(=O)OCC)[C@@H]1CC(C)(C)c1ccccc1	3%	-22%[81.3 µM]	-2	?	-9%[81.3 µM]
Cc1ccc(O)c(C2=NCCNC(C(F)(F)F)=C2)c1	7%	-12%	5	-21%	2%
COc1ccc(C(=O)Nc2ccc(Cl)c(S(=O)(=O)Nc3ccccc3OC)c2)cc1	15%	?	-2	7%	?
Cc1ccc(NC(=S)N(CCCN2CCOCC2)Cc2ccccn2)cc1Cl	32µM*	-2%	-1	1%	4%
CCOc1ccc(N(C)c2ccc(/C=C3/SC(=S)NC3=O)cc2)cc1	-13%	.	1	.	.
O=C(O)CC(NS(=O)(=O)c1ccc(Cl)s1)c1ccccc1 (stereo not drawn)	.	-8%	.	-2%	8%
CSc1ccccc1C(=O)Nc1ncn[nH]1	56µM*	.	0	.	.
CCS(=O)(=O)NCc1ccc2[nH]c3c(c2c1)CCCC3	-3%	?	-44*	-25%	3%
C(=N\Nc1ccccc1)/c1nc2ccccc2s1	12%	13µM*[quencher]	1	?	?
O=C1C(Nc2cccc(O)c2)=C(N2CCCCC2)C(=O)c2ccccc21	32µM*	18µM*[quencher]	-51*	14µM*	?
CN1C=CC=C/C1=C1\SC(=S)N(C2CCCCC2)C1=O	-18%	-24%	2	?	4%
CCOc1ccc(N)c(SSc2cc(OCC)ccc2N)c1	2.8µM*	.	-1	.	.
Cc1cn2c(=O)c(S(=O)(=O)NCCc3ccccc3)c(C)nc2s1	.	-1%	.	-2%	2%
CC1(C)Oc2ccc(C#N)cc2[C@@H](OC2=CC(=O)CC2)[C@@H]1O	20%	-10%	.	-8%	-1%
CCCCC1=CC2=C(c3ccco3)C(=O)C(C)(OC(=O)c3ccc(OC)cc3)C(=O)C2=CN1Cc1ccc(OC)cc1 (stereo not drawn)	71µM*!	0%[11.6 µM]	0	14µM*!	?
C/C(=C\c1cccc(Cl)c1Cl)C(=O)c1c(C)cc(C)[nH]c1=O	18%	.	0	.	.
CC(C)C1Oc2ccccc2N(CC(=O)N(Cc2ccccn2)CC2CCCO2)C1=O (stereo not drawn)	1%	-2%	2	-1%	-7%
COc1ccc2cc(CCNS(=O)(=O)c3ccc(C)cc3)c(=O)[nH]c2c1	.	-15%	.	-10%	-5%
Cc1cc(C)cc(NS(=O)(=O)c2ccc(-c3cc(C)no3)cc2)c1	.	?	.	2%	?
CC(C)c1ccc(CN2CCC(C(=O)NCc3cccnc3)CC2)cc1	79µM*	-7%	-8	-15%	-2%
Cc1cc(C)cc(NC(=O)N2CCC3(CC2)Oc2ccccc2C(=O)N3Cc2ccccc2F)c1	.	-22%	.	?	-1%
COc1cc(/C=N/Nc2ncc(C(F)(F)F)cc2Cl)cc(OC)c1O	89µM*	?	-2	?	-1%
COc1ccc(C2c3sc(=O)[nH]c3SC3C(=O)N(c4ccccc4)C(=O)C32)cc1 (stereo not drawn)	-10%	-22%	2	?	-6%
Cc1cc(C(=O)N/N=C/c2ccc(O)c([N+](=O)[O-])c2)n[nH]1	7%	-7%	6	?	-5%
COc1ccc(C(=O)Cn2c(Br)nc3c2c(=O)n(C)c(=O)n3C)cc1	50µM*	-4%	-2	-14%	1%
CC[C@H](C)/C=C(C)/C=C/C(=O)Cc1cc(O)c(C)c(O)c1C=O	89µM*	?	-7	?	3%
CC(C)c1cnc2c(c1SCC(=O)c1ccccc1)c(=O)n(C)c(=O)n2C	.	-2%	.	3%	2%
NS(=O)(=O)c1ccc(Nc2nc(-c3ccc(O)cc3O)cs2)cc1	-11%	14µM*[quencher]	-8	6.3µM*	9%
C#CCOCCOCCOCCNc1nc(N2CCN(C(=O)[C@H](Cc3cc4ccccc4[nH]3)n3cc([C@@H](N)C(C)CC)nn3)CC2)nc(N2CCN(C(=O)[C@H](Cc3cc4ccccc4[nH]3)n3cc([C@@H](N)Cc4ccc(O)cc4)nn3)CC2)n1 (stereo partly drawn)	50µM*	-20%	1	?	-17%
